Compounds with a hit are over-represented: about 3.7% of the library has one in this group of screens.
Nrf2 activator = qHTS of Nrf2 Activators; 0.31% of 410,000 active; AREc32 ARE-luciferase reporter (MCF7-derived line), luminescence, 24 h; AID 624171, 2012; Potency, µM (series often up to 46.1 µM), hits mostly activators; note: nearly all actives have a fitted effect of over 65% in size
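AREc32_Fluc, 1000 cells/well, OPTI-MEM + 5% FBS, o/n 37 deg C 5% CO2; 23 nL cpd by pin tool, 24 hr; Steady-Glo 30 min RT, luminescence.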
A549 tox = Nrf2 qHTS screen for inhibitors: counterscreen for cytotoxicity; A549 ARE-Fluc cells, CellTiter-Fluor viability, 18-24 h; Potency, µM (highest dose often 46 µM), actives largely listed as inhibitors; 0.16% of 390,000 active
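Cytotoxicity counterscreen: CellTiter-Fluor fluorescence was measured in A549 ARE_Fluc cells after 18-24 h of compound exposure in a concentration series. The subsequent BugLite luminescent read reports ARE-luciferase activity.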
miR-21 act = qHTS Assay for Modulators of miRNAs and/orActivators of miR-21. HeLa miR-21 FLuc reporter, luciferase, 48 h. Potency, µM (series often up to 38.3 µM), actives largely listed as activators. 340,000 tested, under 10 active. AID 2288, 2010;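 note: miR-21 action dims this reporter so a rising signal means less miR-21 action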
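Using DMEM plus 10% FBS, HeLa miR-21-FLuc cells are incubated with test compounds (final up to about 40uM) for 48 hours; firefly luciferase signal is then imaged following reagent-mediated lysis.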
p53 reactivator = qHTS assay for re-activators of p53 using a Luc reporter; H1299 p53-A138V BP100-luciferase reporter, luminescence, 24 h; Potency, µM (doses to about 92.2 µM), hits mostly activators; 0.063% of 320,000 active; note: nearly all actives have a fitted effect of over 45% in size
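p53-null H1299 cells stably carrying temperature-sensitive p53-A138V and a BP100-luciferase reporter were pinned with compounds (4-point, 1:5 series) and held 24 hrs at 37 deg C. Luminescence was read 10 min after detection reagent.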
ClpP mod = qHTS Assay for Activators of ClpP; 1.9% of 340,000 active; purified B. subtilis ClpP, FRET peptide cleavage, 20 min; Potency, µM (highest dose often 57.5 µM); ATP-dependent Clp protease proteolytic subunit (Bacillus subtilis (strain 168)), P80244; active = well fitted falling curve with a large enough effect; inconclusive = small, poorly fitted or top-dose-only effect; inactive = no such curve, though single readings can be large or run the other way; note: the source files actives as falling curves though it sought activators and does not explain the sign; nearly all actives have a fitted effect of over 65% in size
Target sequence (P80244 whole entry, looked up): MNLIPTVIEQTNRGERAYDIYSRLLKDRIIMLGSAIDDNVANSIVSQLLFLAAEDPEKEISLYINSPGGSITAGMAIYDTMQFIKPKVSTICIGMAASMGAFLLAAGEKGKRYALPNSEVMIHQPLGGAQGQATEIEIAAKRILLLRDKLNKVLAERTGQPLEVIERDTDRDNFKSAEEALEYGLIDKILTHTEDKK
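Purified B. subtilis ClpP, 10 microg/mL final in Tris/HCl pH8 with KCl, BSA, glycerol and Tween-20, cleaved an Abz/nitrotyrosine-quenched decapeptide. Fluorescence (ex 320, em 430) was read at 0 and 20 min at room temperature. Delta was normalized to 5.8 microM ADEP and DMSO/no-enzyme controls.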
Nrf2 block = Nrf2 qHTS screen for inhibitors | Potency, µM (highest dose often 46 µM), actives largely listed as inhibitors | A549 ARE-Fluc reporter, luciferase luminescence, 18-24 h | 2.1% of 360,000 active; note: nearly all actives have a fitted effect of over 60% in size
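Two sequential reads on A549 ARE_Fluc cells exposed to compound for 18-24 h: a CellTiter-Fluor fluorescence read for viability, then a luciferase luminescence read for Nrf2/ARE activity.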
Large screens that a line does not name were inactive; ! = not active in a repeat. Unless noted, calls come from the whole dose curve; as a rule, active = well fitted curve in the direction sought with a large enough effect; inconclusive = small, poorly fitted or top-dose-only effect, or another doubt; inactive = no such curve, though single readings can be large; an effect the other way counts as inactive or inconclusive.

Cc1ccccc1C1=NC(C(F)(F)F)(C(F)(F)F)c2c(n(C)c(=O)n(C)c2=O)N1	none
Cc1cccc(-n2cc(-c3ccccc3)nc2SCC(=O)Nc2ccccc2Cl)c1	none (no result: p53 reactivator, Nrf2 block)
Cc1ccccc1C(=O)OCc1cc(=O)n2nc(C(C)C)sc2n1	Nrf2 block inconclusive (no result: p53 reactivator)
CCCC(=O)NC(=S)Nc1ccc(S(=O)(=O)Nc2ccc(OCC)cc2)cc1	A549 tox 18µM, Nrf2 block 7.3µM
O=C(NCCN1CCCCC1)c1ccc(Cn2c(SCc3ccc(F)cc3)nc3cccnc32)cc1	ClpP mod 32µM (no result: p53 reactivator)
CN(C)CCNc1cc(N2CCN(C)CC2)ncn1	none (no result: Nrf2 activator, A549 tox, miR-21 act, p53 reactivator, Nrf2 block)
O=C(Nc1ccc(OCc2ccccc2Cl)cc1)c1cccnc1	Nrf2 block 9.2µM
Cc1cccc(CNC(=O)c2ccc(NC(=O)N3CCSc4ccccc43)cc2)c1	Nrf2 block inconclusive (no result: p53 reactivator)
COc1nc(-c2ccccc2)ccc1-c1noc(-c2cccnc2)n1	none
Cn1nc(CC(=O)Nc2ccc(N3CCN(C(=O)OC(C)(C)C)CC3)cc2)c2ccccc2c1=O	Nrf2 block 10.3µM
Cc1[nH]n2c(=O)c3c(nc2c1-c1ccccc1)CCC3	ClpP mod 32µM (no result: Nrf2 block)
Cc1cc(N2CCCCC2)n2ncc(-c3ccc(Cl)cc3)c2n1	ClpP mod 32µM, Nrf2 block inconclusive
O=C(CCc1ccccc1)N(Cc1cccnc1)c1nc2ccc(F)cc2s1	none (no result: p53 reactivator, Nrf2 block)
CCOc1cc(CNCc2cc(OC)cc(OC)c2)ccc1OC	Nrf2 block 8.2µM (no result: p53 reactivator)
CCn1cc2nc(SCc3cccc(OC)c3)n(Cc3ccc(Cl)cc3)c(=O)c2n1	miR-21 act inconclusive, Nrf2 block inconclusive (no result: p53 reactivator)
COc1ccccc1NS(=O)(=O)c1cccc(C(=O)N/N=C/c2cn(-c3ccccc3)nc2-c2ccccc2)c1	Nrf2 block inconclusive
CCC(C)N(C(=O)CSc1nc(-c2cccs2)nc2ccccc12)C1CCS(=O)(=O)C1 (stereo not given)	A549 tox inconclusive, Nrf2 block 8.2µM (no result: miR-21 act, p53 reactivator)
Cc1ccc(-n2c(CCC(=O)O)ccc2-c2cccs2)cc1C	ClpP mod 11µM!
CC(=O)Nc1ccc(N(CC(O)Cn2c3ccccc3c3ccccc32)S(=O)(=O)c2ccc(C)cc2)cc1 (stereo not given)	A549 tox inconclusive, Nrf2 block inconclusive
CN(C)c1ccc(/C=C/c2ccnc3ccccc23)cc1	none (no result: Nrf2 activator, A549 tox, miR-21 act, p53 reactivator, Nrf2 block)
Cc1cccc(S(=O)(=O)NCCC(=O)OC(C)C(=O)NC(=O)NC2CCCCC2)c1 (stereo not given)	ClpP mod 32µM (no result: Nrf2 block)
Nc1nc(SCC(=O)Nc2cccc(F)c2)n[nH]1	none (no result: miR-21 act)
Oc1ccc(N=Nc2ccc3ccccc3c2)cc1	Nrf2 block 2.6µM
CCOc1ccc(NS(=O)(=O)c2ccc(NC(=O)c3ccccn3)cc2)cc1	Nrf2 block 15µM (no result: miR-21 act)
Oc1ccccc1CNc1ccc(Br)cn1	ClpP mod 3.2µM
COc1ccc(CNC(=O)c2ccc(-c3ccccc3)cc2)cc1OC	Nrf2 block inconclusive
CC(=O)N1CCCc2cc(S(=O)(=O)N3CCCC(C(=O)NCc4ccc(C)cc4)C3)ccc21 (stereo not given)	Nrf2 block 5.8µM
O=C(NN=C1C2CC3CC(C2)CC1C3)c1ccncc1	none
CCCCn1c(N)c(N(CCC(C)C)C(=O)c2ccccc2-n2cnnn2)c(=O)[nH]c1=O	ClpP mod 28µM (no result: miR-21 act)
O=[N+]([O-])c1ccc(C[n+]2ccccc2)cc1	Nrf2 block 21µM (no result: miR-21 act)
CC(C)C1N=C2c3ccccc3N=C(SCC#N)N2C1=O (stereo not given)	ClpP mod 13µM
Cn1c(=O)c2c(nc(Br)n2CC(=O)c2cccs2)n(C)c1=O	ClpP mod 28µM (no result: Nrf2 block)
CCOC(=O)c1[nH]c2cc3c(cc2c1NC(=O)CN1CCN(CCO)CC1)OCO3	ClpP mod 25.1µM
CNc1ccc(OC)cc1-n1cnc(-c2ccc([N+](=O)[O-])cc2)c1	none (no result: ClpP mod)
CCOc1ccc(/C=C2\SC(=S)NC2=O)cc1OC	none (no result: ClpP mod)
CC1CCc2c(sc3nnn(CCCCOc4ccc(Cl)cc4)c(=O)c23)C1 (stereo not given)	none (no result: p53 reactivator)
Cc1sc2ncnc(N3CCC(C(=O)Nc4cc(S(C)(=O)=O)ccc4Cl)CC3)c2c1C	Nrf2 block 18µM (no result: miR-21 act, ClpP mod)
CC(=O)c1cccc(N=c2scc(-c3ccc(S(=O)(=O)N4CCOCC4)cc3)n2CCO)c1	Nrf2 block 15µM
Cc1nn(-c2ccccc2)c(N2CCCC2)c1/C=N/NC(=S)Nc1cc(C(F)(F)F)ccc1Cl	ClpP mod 28µM, Nrf2 block inconclusive
O=c1cc(CCl)[nH]c2nc3ccccc3n12	Nrf2 activator inconclusive
Cc1cc(C)c(S(=O)(=O)NCCc2cc3ccc(C)c(C)c3[nH]c2=O)c(C)c1	Nrf2 block inconclusive
Cc1ccc(NC(=O)COc2ccccc2)cc1S(=O)(=O)N1CCCCC1	none (no result: A549 tox, miR-21 act, p53 reactivator, Nrf2 block)
O=C1CCCN1CCCNc1ncnc2c1cnn2-c1ccc(Cl)cc1	p53 reactivator inconclusive, Nrf2 block inconclusive
COC(=O)C(C(C)C)N1CC(=O)c2ccccc2S1(=O)=O (stereo not given)	none (no result: Nrf2 activator, miR-21 act, p53 reactivator, ClpP mod)
CNC(=S)N1CCN(c2nc(-c3cccc(OC)c3)cs2)CC1	Nrf2 block 18µM
CCN(CC)c1cc(C)c2cc(NC(=O)c3ccc(Br)o3)ccc2n1	A549 tox inconclusive, Nrf2 block 11.6µM
O=C(N/N=C/c1cc(Cl)cc(Cl)c1O)c1ccncc1	p53 reactivator inconclusive, Nrf2 block 9.2µM
CCCc1nc(-c2cc3ccc(C)cc3[nH]c2=O)no1	ClpP mod 28.2µM
Cc1nn(-c2ccccc2)c(N2CCCC2)c1/C=N/NC(=S)Nc1ccccc1C(F)(F)F	p53 reactivator inconclusive, Nrf2 block inconclusive
CCc1ccc(N2CC(C(=O)N3CCN(c4ccccn4)CC3)CC2=O)cc1 (stereo not given)	ClpP mod 28µM, Nrf2 block inconclusive (no result: miR-21 act)
O=C(CCn1c(=O)[nH]c2ccsc2c1=O)N1CCc2ccccc2C1	none
Cc1ccc(-n2ncc3c(NCCc4ccccc4)ncnc32)cc1Cl	ClpP mod 32µM (no result: p53 reactivator, Nrf2 block)

Compound activity from PubChem BioAssay.
